BLM helicase inh: qHTS Assay for Inhibitors of Bloom's syndrome helicase (BLM); recombinant BLM DNA unwinding, fluorescence dequenching; AID 2528, 2010; Potency, µM (series often up to 56.1 µM), hits mostly inhibitors; 0.2% of 350,000 active; also: nearly all actives have a fitted effect of over 35% in size
APEX1 inh: qHTS Assay for Inhibitors of the Human Apurinic/apyrimidinic Endonuclease 1 (APE1); DNA repair nuclease/redox regulator APEX1 (Homo sapiens), P27695; recombinant APE1, TAMRA/BHQ-2 abasic DNA cleavage fluorescence; Potency, µM (titrated, usually from 65.8 µM), actives largely listed as inhibitors; 0.35% of 350,000 active; also: nearly all actives have a fitted effect of over 55% in size
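APE1 at 0.75 nM preincubated 15 min at room temperature with compound. Reaction then started with 50 nM double-stranded THF-abasic substrate labelled with TAMRA/BHQ-2, and 525/598 nm fluorescence read kinetically. Activity taken as third-minus-first read difference, normalized to DMSO and NSC13755 controls.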
RECQ1 inh-1: qHTS Assay for Inhibitors of RecQ-Like Dna Helicase 1 (RECQ1) | ATP-dependent DNA helicase Q1 (Homo sapiens), P46063 | RECQ1 DNA unwinding, red fluorescence kinetic read | Potency, µM (doses to about 57.3 µM), actives largely listed as inhibitors | 0.54% of 240,000 active; also: nearly all actives have a fitted effect of over 30% in size
Target sequence (P46063 whole entry, looked up): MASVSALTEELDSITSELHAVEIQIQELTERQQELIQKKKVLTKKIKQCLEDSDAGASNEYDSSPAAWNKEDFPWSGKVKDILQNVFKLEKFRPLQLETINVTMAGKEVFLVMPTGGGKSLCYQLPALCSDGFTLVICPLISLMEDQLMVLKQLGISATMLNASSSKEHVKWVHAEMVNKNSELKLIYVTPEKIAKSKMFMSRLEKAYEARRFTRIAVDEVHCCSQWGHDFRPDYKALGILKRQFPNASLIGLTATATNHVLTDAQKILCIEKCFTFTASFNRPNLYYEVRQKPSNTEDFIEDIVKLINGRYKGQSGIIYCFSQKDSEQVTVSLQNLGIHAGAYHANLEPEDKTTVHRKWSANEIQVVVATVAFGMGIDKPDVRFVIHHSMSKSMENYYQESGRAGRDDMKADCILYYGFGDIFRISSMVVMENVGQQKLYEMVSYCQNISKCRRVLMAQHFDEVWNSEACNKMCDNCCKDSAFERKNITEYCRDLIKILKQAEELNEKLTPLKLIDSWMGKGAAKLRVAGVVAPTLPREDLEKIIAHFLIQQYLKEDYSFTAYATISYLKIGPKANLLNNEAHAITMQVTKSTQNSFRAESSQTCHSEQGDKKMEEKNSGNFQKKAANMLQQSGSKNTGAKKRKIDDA
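50 nM RECQ1T1 preincubated 15 min with compound in Tris pH 8.0 buffer with MgCl2, DTT, Tween-20 and 2.5 ug/ml poly(dI-dC); started with 200 nM TAMRA/BHQ-2 forked duplex and 2 mM ATP. Unwinding read as fluorescence (525/598 nm), two reads 2 h apart.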
PI5P4K alpha inh: qHTS for Inhibitors of phosphatidylinositol 5-phosphate 4-kinase (PI5P4K); AID 652105, 2013; max response, %; Phosphatidylinositol 5-phosphate 4-kinase type-2 alpha (Homo sapiens), P48426; PI5P4Kalpha enzyme, ADP-Glo luminescence, 60 min; stronger effect = lower value; 1.2% of 330,000 active; active = max response of -50% or lower; inconclusive = between -30% and -50%; inactive = -30% or higher; also: value at the top dose of about 77 µM
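Quantitative HTS of the MLSMR library against PI5P4Kalpha with substrate. ATP added last at 5 microM final; room temperature, 60 minutes. Remaining ATP depleted, ADP converted and read as luminescence.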
FEN1 inhibitor: qHTS Assay for the Inhibitors of Human Flap endonuclease 1 (FEN1) | P39748 | Recombinant FEN1 flap cleavage, fluorescence, 15 min | Potency, µM (series often up to 114 µM), usual class: inhibitors | 0.35% of 390,000 active | AID 588795, 2011; also: nearly all actives have a fitted effect of over 65% in size
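Reaction started by adding substrate (50 nM final) to 10 nM enzyme after 15 min room-temperature compound preincubation. Reads at 0 and 15 min, with data normalized and fitted to a four-parameter Hill equation.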
WRN inhibitor: qHTS for Inhibitors of WRN Helicase; Bifunctional 3'-5' exonuclease/ATP-dependent helicase WRN (Homo sapiens), Q14191; WRN helicase unwinding, fluorescent forked duplex, kinetic; Potency, µM (series often up to 114 µM), usual class: inhibitors; 0.46% of 360,000 active; also: nearly all actives have a fitted effect of over 55% in size
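Kinetic fluorescence helicase assay: unwinding of a quenched forked DNA duplex (100 nM final) with 2 mM ATP final raises red fluorescence (525/598 nm). Compounds sat 15 min at room temperature with 20 nM WRN beforehand.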
RECQ1 inh conf: Confirmation qHTS Assay for Inhibitors of RecQ-Like Dna Helicase 1 (RECQ1); shares compounds with RECQ1 inh-1; 28% of 610 active; RECQ1 helicase DNA unwinding, fluorescence; AID 2708, 2010; Potency, µM (highest dose often 229 µM), actives largely listed as inhibitors; also: nearly all actives have a fitted effect of over 45% in size
RECQ1 ADP FP: Counterscreen for RECQ1 Inhibitors: ADP Fluorescence Polarization Displacement Assay. shares compounds with RECQ1 inh-1. ADP fluorescence polarization displacement counterscreen. Potency, µM (doses to about 228 µM), actives largely listed as inhibitors. 27% of 530 active. AID 2711, 2010; also: nearly all actives have a fitted effect of over 45% in size
RECQ1 inh-2: Confirmation qHTS Assay for Inhibitors of RecQ-Like Dna Helicase 1 (RECQ1) - Round 2 Cherry Picks. shares compounds with RECQ1 inh-1. Potency, µM (top dose mostly 119 µM), usual class: inhibitors. 15% of 1,100 active. AID 504841, 2011. recombinant RECQ1 DNA unwinding, red fluorescence; also: nearly all actives have a fitted effect of over 50% in size
Each line names hits and unclear results; the compound was inactive in the other large screens (follow-up assays come after a bar, where shown); ! = not active in a repeat. An excerpt weighted towards active compounds, which were near 1.5% of everything screened. Unless noted, calls follow the shape of the dose curve; as a rule, active = well fitted curve in the direction sought with a large enough effect; inconclusive = small, poorly fitted or top-dose-only effect, or another doubt; inactive = no such curve, though single readings can be large; an effect the other way counts as inactive or inconclusive.

COc1ccc(OC)c(-c2c3cc(O)c(=O)cc-3oc3cc(O)c(O)cc23)c1	BLM helicase inh 28µM, APEX1 inh 32µM, RECQ1 inh-1 35µM, PI5P4K alpha inh -101, FEN1 inhibitor 13µM, WRN inhibitor 79µM | RECQ1 inh-2 40µM
CCOC(=O)Cc1cc(=O)n2[nH]c(C)c(-c3ccccc3)c2n1	RECQ1 inh-1 35µM | RECQ1 inh-2 inactive
Cc1cc(/C=C2\SC(=S)NC2=O)c(C)n1C	RECQ1 inh-1 0.32µM, FEN1 inhibitor inconclusive, WRN inhibitor inconclusive (no result: PI5P4K alpha inh) | RECQ1 inh conf 45µM | RECQ1 ADP FP 10µM
COc1ccc(/C=C/C(=O)c2ccc(OC)cc2OC)c(OC)c1	none
c1ccc(-c2[nH]ncc2-c2ccnc3ccccc23)nc1	none (no result: PI5P4K alpha inh, FEN1 inhibitor, WRN inhibitor)
CCCCOC(=O)c1ccc(NC(=O)CC2NCCNC2=O)cc1 (configuration not stated)	none (no result: APEX1 inh, RECQ1 inh-1, PI5P4K alpha inh, WRN inhibitor)
Cc1ccc(NC(=O)C2CCN(C(=O)c3cnn(-c4ccccc4)c3-n3cccc3)CC2)cc1C	none (no result: APEX1 inh, RECQ1 inh-1, PI5P4K alpha inh, WRN inhibitor)
COCCn1c(=N)c(C(=O)NC(C)c2ccccc2)cc2c(=O)n3cc(C)ccc3nc21 (configuration not stated)	none (no result: APEX1 inh, RECQ1 inh-1, PI5P4K alpha inh, WRN inhibitor)
CCn1c(CSc2nc3ccccc3s2)n[nH]c1=S	none (no result: PI5P4K alpha inh)
COc1ccc(NC(=O)CSCc2cnn(-c3ccccc3)c2-n2cccc2)cc1	none (no result: APEX1 inh, RECQ1 inh-1, PI5P4K alpha inh, WRN inhibitor)
O=C(/C=C/c1ccc2c(c1)OCO2)Nc1nc(-c2ccccc2)cs1	RECQ1 inh-1 1.4µM | RECQ1 inh conf inactive | RECQ1 ADP FP inactive | RECQ1 inh-2 inconclusive
Cc1ccc(OCc2ccc(C(=O)Nc3ccc(C(N)=O)cc3)o2)c([N+](=O)[O-])c1	RECQ1 inh-1 inconclusive | RECQ1 inh-2 inconclusive
CC(N=C1CC(C)(C)CC(=O)/C1=C(/O)CCCN1C(=O)c2ccccc2C1=O)C(=O)O (configuration not stated)	none | RECQ1 inh conf inactive | RECQ1 ADP FP inconclusive
CC(=O)Nc1ccc(Nc2nc(Nc3ccc(Cl)cc3)nc(N3CCOCC3)n2)cc1	none (no result: BLM helicase inh, APEX1 inh, RECQ1 inh-1, PI5P4K alpha inh, WRN inhibitor) | RECQ1 inh conf inactive
O=C(O)Cc1cccc(OCCCN(Cc2cccc(C(F)(F)F)c2Cl)CC(c2ccccc2)c2ccccc2)c1	BLM helicase inh inconclusive, RECQ1 inh-1 inconclusive (no result: PI5P4K alpha inh, FEN1 inhibitor, WRN inhibitor) | RECQ1 inh-2 25µM
CC1(C)N=C(c2ccc(Cl)cc2)C(=O)N1	RECQ1 inh-1 35µM (no result: PI5P4K alpha inh) | RECQ1 inh-2 inconclusive
CC(C)(C)c1ccc(C(=O)CS(=O)(=O)c2ccccc2)cc1	RECQ1 inh-1 inconclusive | RECQ1 inh-2 inactive
Cc1ccc(S(=O)(=O)NC2=NCN(CCOC(=O)c3ccc([N+](=O)[O-])cc3)CN2)cc1	none (no result: PI5P4K alpha inh)
CCN(CC)c1ccc(C=C2C(=O)OC(C)(C(C)(C)C)OC2=O)cc1 (configuration not stated)	WRN inhibitor inconclusive
CCc1ccc(N2C(=O)CN(Cc3sccc3C)C2=S)cc1	RECQ1 inh-1 1.6µM | RECQ1 inh conf inactive | RECQ1 ADP FP inactive | RECQ1 inh-2 inactive

Screens (PubChem)
